Screening results (PubChem BioAssay)
The list is not random: actives were taken first. Their share in the collection is about 4.2%.
TRPV1 potentiator: enhances activation of the human vanilloid receptor TRPV1 | Q8NER1 | TRPV1-expressing cells, Fluo-8 calcium influx, capsaicin EC20 potentiation | potentiation, % at 8.33 µM | 320,000 tested, 0.02% active | AID 540277; in the data active = potentiation above about 80%; inconclusive = between about 30% and that limit
Target sequence (Q8NER1 whole entry, looked up): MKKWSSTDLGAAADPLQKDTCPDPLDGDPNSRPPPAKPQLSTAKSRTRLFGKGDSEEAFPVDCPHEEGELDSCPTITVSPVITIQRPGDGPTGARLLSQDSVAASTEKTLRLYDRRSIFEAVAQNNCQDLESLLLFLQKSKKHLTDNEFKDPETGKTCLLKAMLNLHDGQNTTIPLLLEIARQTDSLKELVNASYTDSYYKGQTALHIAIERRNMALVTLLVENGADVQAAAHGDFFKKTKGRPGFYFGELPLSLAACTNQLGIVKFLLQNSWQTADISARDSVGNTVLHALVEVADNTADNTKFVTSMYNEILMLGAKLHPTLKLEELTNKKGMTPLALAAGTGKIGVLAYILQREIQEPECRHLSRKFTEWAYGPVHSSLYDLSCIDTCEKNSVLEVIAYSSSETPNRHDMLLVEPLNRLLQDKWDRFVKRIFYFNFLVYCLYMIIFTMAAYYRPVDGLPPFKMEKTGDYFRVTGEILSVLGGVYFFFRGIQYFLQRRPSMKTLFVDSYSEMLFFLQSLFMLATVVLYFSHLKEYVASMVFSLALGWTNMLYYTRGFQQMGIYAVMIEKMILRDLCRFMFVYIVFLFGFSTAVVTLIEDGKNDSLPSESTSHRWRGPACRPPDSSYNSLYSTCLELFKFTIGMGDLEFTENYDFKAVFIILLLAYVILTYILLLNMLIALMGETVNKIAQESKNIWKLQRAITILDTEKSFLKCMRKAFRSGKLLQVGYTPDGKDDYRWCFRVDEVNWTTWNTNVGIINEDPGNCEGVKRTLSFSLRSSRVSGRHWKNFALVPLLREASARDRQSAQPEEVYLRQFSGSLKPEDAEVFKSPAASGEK
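Cells expressing TRPV1 were dye-loaded with Fluo-8 and read kinetically: 10 s baseline, 3 min after compound (agonist portion), then 2 min after EC20 capsaicin (allosteric enhancer portion). Calcium-bound dye fluorescence at 480/520 nm.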
TRPV1 ag: activates the human vanilloid receptor TRPV1; Q8NER1; 320,000 tested, 0.19% active; activation, % at 8.33 µM; TRPV1-expressing cells, Fluo-8 calcium influx, agonist mode; in the data active = activation above about 80%; inconclusive = between about 30% and that limit
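Fluo-8 calcium influx in TRPV1-expressing cells, kinetic read (ex 480/em 520 nm). Compound added and read 3 min for agonist activity, followed by capsaicin at EC20 final and 2 min further read for enhancement.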
D1 antagonist: antagonists of human D1 dopamine receptor; 360,000 tested, 3.2% active; HEK293 TREx D1 cells, calcium flux, dopamine EC80; stronger effect = lower value; AID 504652; activity change, negative = inhibition, % at 10 µM; P21728; in the data active = activity change below about -30%
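After overnight tetracycline induction at 30 C, force-coupled D1 HEK293 cells took up a no-wash calcium dye at room temperature. Compounds were added and monitored 180 s, and the response to EC80 dopamine was then recorded.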
D1 PAM: potentiators of human D1 dopamine receptor; HEK293 TREx D1 cells, calcium flux, dopamine EC20 potentiation; potentiation, % at 10 µM; 360,000 tested, 0.036% active; AID 504651; in the data active = potentiation above about 30%
D1 ag: activates the human D1 dopamine receptor. activation, % at 2 µM. AID 504660. P21728. HEK293 T-REx D1 cells, calcium flux, agonist mode. 360,000 tested, 1% active; in the data active = activation above about 30%
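Tetracycline-induced HEK293 TREx D1 cells, force-coupled to calcium signalling, were dye-loaded with a no-wash calcium kit. Compound was pin-added after a 10 s baseline. Fluorescence was read kinetically at 1 cycle/s for 180 s, with calcium rises flagged as agonism.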
Of the large screens only hits and unclear results are named; the others gave an inactive call.

C/C(=N\NC(=O)c1nnn(-c2nonc2N)c1-c1cccs1)c1ccc(C)cc1	D1 ag 87.0
CCOc1ccc(CN2C(=O)CCC2(C)C(=O)NCc2cccnc2)cc1 (stereo not given)	D1 antagonist -30
COc1ccc(CCC(=O)Nc2cccc(Cl)c2)cc1	TRPV1 ag inconclusive, D1 antagonist -44.9
O=S(=O)(NCc1ccccc1)NCc1cccc(C(F)(F)F)c1	D1 antagonist -38.1
COc1ccc(C2=NCCn3nc4ccccc4c32)cc1	TRPV1 potentiator inconclusive, D1 antagonist -45.1
Cc1sc(NC(=O)c2sc3nc4c(C)cccc4cc3c2N)c(C#N)c1C	TRPV1 potentiator inconclusive, D1 ag 55
Cc1cc(C(=O)CSc2nnc(N)s2)c(C)n1Cc1cccs1	D1 antagonist -39
Cc1ccc(S(=O)(=O)N2CCc3cc(C(=O)N(C)Cc4ccccc4)ccc32)cc1	none (no result: TRPV1 potentiator, TRPV1 ag)
Cc1cccc(NC(=O)c2cccc(OC(=S)N3CCOCC3)c2)c1C	D1 antagonist -32
O=C(COC(=O)c1ccc(O)cc1)c1ccc(S(=O)(=O)N2CCCCC2)cc1	D1 antagonist -31.1
CN(C)CCNc1oc(-c2ccc(COc3ccc(Cl)cc3)o2)nc1C#N	none (no result: TRPV1 potentiator, TRPV1 ag)
COC(=O)c1ccc(NC(=O)C2CCN(c3ncnc4c3nc3n4CCCCC3)CC2)cc1	none (no result: TRPV1 potentiator, TRPV1 ag)
Cc1ccc2cc(C#N)c(N3CCCN(C(=O)C4CCCO4)CC3)nc2c1 (stereo not given)	D1 antagonist -44.1
CN1CCN(C(=O)c2ccc(-c3ccccc3)cc2)CC1	none
c1ccc(-c2cc(-c3nnco3)c3ccccc3n2)nc1	none
Cc1ccc(-n2c3c(c(=O)[nH]c2=O)C(NC(=O)c2ccccc2F)(C(F)(F)F)C(=O)N3)cc1C (stereo not given)	none (no result: TRPV1 potentiator, TRPV1 ag)
O=C(NC1CCCC1)C(c1ccsc1)N(C(=O)Cc1cccs1)c1cccc(F)c1 (stereo not given)	D1 antagonist -32
COC(=O)c1ccc(N2CCN(CCNC(=O)Nc3ccc(OC)cc3)CC2)cc1	none
COc1ccc(/C(C)=N/NC(=O)c2nnn(-c3nonc3N)c2-c2cccs2)cc1OC	none
CN1CCN(c2ncnc3c2cnn3-c2ccc(Cl)cc2)CC1	D1 antagonist -54 (no result: TRPV1 potentiator, TRPV1 ag)
COc1cc(C2CC(=O)Oc3c(C(CCN4CCOCC4)c4ccc(N(C)C)cc4)c(OC)cc(OC)c32)cc(OC)c1OC (stereo not given)	none
O=C(Cn1c(SCc2ccccc2F)nc2ccncc21)Nc1ccccc1C(F)(F)F	none (no result: TRPV1 potentiator, TRPV1 ag)
O=C(NNC(=O)C1CCN(Cc2ccccc2)CC1)c1cccc(Cl)c1	D1 antagonist -62
Cc1ccc(OCCCC(=O)Nc2ccc(Br)cc2)cc1	TRPV1 ag inconclusive, D1 antagonist -67
Cc1sc2ncnc(SCC(=O)N3CCCC(C(N)=O)C3)c2c1C (stereo not given)	none
Cn1nc(C(F)(F)F)c(-c2ccc(F)cc2)c1NC(=O)Nc1ccc(F)cc1	D1 antagonist -67, D1 ag 31 (no result: TRPV1 potentiator, TRPV1 ag)
CC(=O)Nc1cccc(Nc2nc3ccccc3n3c(C)nnc23)c1	none (no result: TRPV1 potentiator, TRPV1 ag)
O=C(NC1CCCCC1)[C@H](O)[C@@H](O)C(=O)NC1CCCCC1	none
O=C(O)Cn1cc(/C=C2/NC(=O)N(c3ccc(Cl)cc3)C2=O)c2ccccc21	TRPV1 potentiator inconclusive
CCN(CC)CCCNc1cc(C(F)(F)F)c(C#N)c2nc3ccccc3n12	D1 ag 45.9
O=C(NCc1ccco1)c1ccc2c(c1)N(Cc1ccc(F)cc1)C(=O)c1ccccc1S2(=O)=O	none (no result: TRPV1 potentiator, TRPV1 ag)
O=C(O)c1cccc(N/N=C/c2cccnc2)c1	D1 antagonist -31
Cc1cc(NC(=O)c2ccccc2Cl)n(C(C)(C)C)n1	none
Brc1ccccc1-n1ncc2c1ncn1nc(Cc3ccccc3)nc21	D1 antagonist -63 (no result: TRPV1 potentiator, TRPV1 ag)
CCN1CCN(c2ncc3c(n2)CCN(Cc2ccc(C)s2)C3)CC1	D1 antagonist -32.5 (no result: TRPV1 potentiator, TRPV1 ag)
COc1cc(-c2cc3n(C)c(C)c(CCC(=O)O)c(=O)n3n2)cc(OC)c1OC	none (no result: TRPV1 potentiator, TRPV1 ag)
C=CCOC(=O)C1=C[C@@H](c2coc3ccccc3c2=O)C[C@@H](OCc2ccc(CO)cc2)O1	TRPV1 ag inconclusive, D1 antagonist -48.7
CCn1c(=O)c(C(=O)NNC(=O)c2ccccc2F)c(O)c2ccccc21	D1 antagonist -42, D1 ag 83
Cc1cccc(CNC(=O)Cc2csc3ccccc23)c1	none
O=C(O)CCC(=O)N1CCN(c2ncccn2)CC1	D1 antagonist -32
O=C(NCc1ccco1)c1ccc2c(c1)N(Cc1ccc(Cl)cc1)C(=O)c1ccccc1S2(=O)=O	none (no result: TRPV1 potentiator, TRPV1 ag)
COc1ccc(C(C)NC(=S)NCc2ccc(F)cc2)cc1 (stereo not given)	TRPV1 ag inconclusive
CCCCOc1ccc(CNC(=O)c2cnc3sc(N4CCOCC4)nn3c2=O)cc1	none (no result: TRPV1 potentiator, TRPV1 ag)
COc1ccc(CNC(=O)C(C)n2c(=O)cc(C)c3c(C)nn(-c4ccccc4)c32)cc1 (stereo not given)	D1 antagonist -53.7 (no result: TRPV1 potentiator, TRPV1 ag)
Cc1ccc(N2C(=O)CS(=O)(=O)C23C(=O)N(Cc2cccc(F)c2)c2ccccc23)cc1Cl (stereo not given)	none (no result: TRPV1 potentiator, TRPV1 ag)
COc1ccccc1N1CCN(S(=O)(=O)c2c(C)nc3sc(C)c(C)n3c2=O)CC1	none (no result: TRPV1 potentiator, TRPV1 ag)
O=C(COC(=O)c1ccc(O)cc1O)NC12CC3CC(CC(C3)C1)C2	none
Cc1ccc(N=CC=C2OC(C)(C)C(C)(C)O2)c(C)c1	D1 antagonist -42
Oc1ccc(N2CCN(Cc3c(-c4ccccc4)nc4ccccn34)CC2)cc1	none
CCOc1ccc(N2CC(NC(=O)c3ccc(S(=O)(=O)N4CCCCC4)cc3)CC2=O)cc1 (stereo not given)	none (no result: TRPV1 potentiator, TRPV1 ag, D1 antagonist)
COC(=O)c1cc2oc3ccccc3c2n1CC(=O)Nc1ccc(Cl)cc1F	none (no result: TRPV1 potentiator, TRPV1 ag)
CSc1nc2ccc(Br)cc2[nH]1	none
COc1ccc(CC2(CO)CCN(S(=O)(=O)c3c(C)nn(C)c3Cl)CC2)cc1	none
CCN1C(=O)[C@@H]2[C@H](C1=O)[C@@H]1C(=O)Nc3ccccc3C(=O)N1[C@@H]2c1ccc(Br)cc1	TRPV1 potentiator 106
CSc1ccccc1OCc1cc(C(=O)N2CCC(Oc3cccnc3)CC2)no1	D1 antagonist -46
Cc1ccc(NC(=S)NC(=O)c2ccc(-c3ccc(Cl)cc3)o2)c(O)c1	none
CC(=O)N1CCC2(CC1)OC(=O)C(C)=C2C(=O)NCc1ccccc1Cl	none (no result: TRPV1 potentiator, TRPV1 ag)
Nc1c(C(=O)Nc2cccc(F)c2)sc2nc(-c3cccs3)ccc12	D1 ag 33 (no result: TRPV1 potentiator, TRPV1 ag)
O=C(CSc1ncnc2c1cnn2-c1ccccc1)NC1CCCC1	D1 antagonist -91
CSc1nsc(NC(=O)Cc2ccccc2)n1	none
COc1ccc(NC(=S)Nc2cc(-c3ccccc3)[nH]n2)cc1Cl	TRPV1 potentiator inconclusive, D1 antagonist -79
COc1ccccc1N1CCN(c2nc3ccc(C)cc3n3nnnc23)CC1	D1 antagonist -30 (no result: TRPV1 potentiator, TRPV1 ag)
COC(=O)c1ccccc1NC(=O)CSc1nc2nc(C)cc(C)n2n1	none (no result: TRPV1 potentiator, TRPV1 ag)
